# Data from PubChem BioAssay (NCI).
# About 79,000 compounds went through this panel and 15% of them were active in at least one assay; those are over-represented in the sample as a whole. Activity calls are given as the source filed them. Rule as the data show it: active = growth inhibition above about 70%; inactive = the rest.
# Legend:
# [1] = NCI Yeast Anticancer Drug Screen. Data for the rad50 strain (AID 155);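 also: 0% = growth of vehicle-only cultures of the same strain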; conditions: S. cerevisiae rad50 strain growth inhibition, active compounds read high
# In short: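 Inhibition values express reduced yeast growth in compound-treated cultures relative to vehicle-treated controls.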
# [2] = NCI Yeast Anticancer Drug Screen. Data for the mec2-1 strain (AID 157); conditions: S. cerevisiae mec2-1 strain, active compounds read high
# In short: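 Strain: mec2-1 (DNA repair/cell cycle alteration). Compound exposure, then growth measured; inhibition expressed relative to vehicle.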
# [3] = NCI Yeast Anticancer Drug Screen. Data for the sgs1 mgt1 strain (AID 161);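 also: 0% = growth of cultures given vehicle only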; conditions: S. cerevisiae sgs1 mgt1 strain, active compounds read high
# In short: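 Genetically altered yeast, compound exposure, growth inhibition relative to vehicle.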
# [4] = NCI Yeast Anticancer Drug Screen. Data for the cln2 rad14 strain (AID 165);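 also: 0% = growth equal to vehicle treated cultures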; conditions: S. cerevisiae cln2 rad14 strain, active compounds read high
# In short: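 Compounds are applied to the cln2 rad14 yeast strain, and growth is then compared with that of vehicle-treated cultures to give inhibition.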
# [5] = NCI Yeast Anticancer Drug Screen. Data for the bub3 strain (AID 167); conditions: S. cerevisiae bub3 mutant strain, active compounds read high
# In short: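 Steps: expose the mutant yeast strain to compound; grow alongside vehicle-treated cultures; measure growth; express inhibition against the vehicle cultures.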
# [6] = NCI Yeast Anticancer Drug Screen. Data for the mlh1 rad18 strain (AID 175); conditions: S. cerevisiae mlh1 rad18 strain growth inhibition, active compounds read high
# In short: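 Read-out is yeast growth inhibition, calculated against vehicle-only controls. The compound was applied to a strain engineered with DNA damage repair alterations.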
# [7] = at 5.0 µM (retest, dose inferred, filed as 0.5)
# [8] = at 50.0 µM (retest, dose inferred, filed as 5.0)
SMILES,"growth inhibition [1, 7]","growth inhibition [1, 8]",growth inhibition ([1]; at 50.0 µM),"growth inhibition [2, 7]","growth inhibition [2, 8]",growth inhibition ([2]; at 50.0 µM),"growth inhibition [3, 7]","growth inhibition [3, 8]",growth inhibition ([3]; at 50.0 µM),"growth inhibition [4, 7]","growth inhibition [4, 8]",growth inhibition ([4]; at 50.0 µM),"growth inhibition [5, 7]","growth inhibition [5, 8]",growth inhibition ([5]; at 50.0 µM),"growth inhibition [6, 7]","growth inhibition [6, 8]",growth inhibition ([6]; at 50.0 µM)
N#C/C(=C\NC(=S)C(N)=S)c1nc2ccccc2s1,21% (inactive),97% (active),88.1% (active),28% (inactive),99% (active),90.2% (active),7% (inactive),97% (active),89.2% (active),30% (inactive),97% (active),86.9% (active),22% (inactive),98% (active),87.8% (active),52% (inactive),97% (active),85.5% (active)
O=C(Nc1ccccc1)OCCN=c1c2ccccc2ccc2ccccc12,6% (inactive),84% (active),84% (active),-1% (inactive),71% (active),90.5% (active),7% (inactive),48% (inactive),88.2% (active),-15% (inactive),68% (inactive),82.7% (active),5% (inactive),78% (active),90% (active),5% (inactive),92% (active),87.2% (active)
CCCCCc1cccc(CC(=O)OCC)n1,-161% (inactive),-149% (inactive),-14.7% (inactive),-50% (inactive),-57% (inactive),-15.3% (inactive),-66% (inactive),-69% (inactive),-12.7% (inactive),-58% (inactive),-80% (inactive),26.9% (inactive),-66% (inactive),-42% (inactive),-12.3% (inactive),-127% (inactive),-132% (inactive),-6.15% (inactive)
O=C(O)c1ccc(NC(c2ccccc2)c2ccc3cccnc3c2O)cc1 (stereo not given),-12% (inactive),98% (active),98.2% (active),2% (inactive),98% (active),98% (active),-8% (inactive),98% (active),97.8% (active),-40% (inactive),95% (active),97.5% (active),-3% (inactive),98% (active),97.7% (active),9% (inactive),98% (active),98.2% (active)
Fc1ccc(CSC(=S)Nc2ccc(F)cc2)cc1,5% (inactive),29% (inactive),69.5% (inactive),0% (inactive),16% (inactive),47.6% (inactive),2% (inactive),29% (inactive),68.3% (inactive),-9% (inactive),-4% (inactive),32.5% (inactive),-6% (inactive),8% (inactive),27.6% (inactive),-3% (inactive),19% (inactive),78.7% (active)
CN(C)c1ccccc1CN1CCCN(Cc2ccccc2N(C)C)C1,-4% (inactive),7% (inactive),69.8% (inactive),8% (inactive),26% (inactive),50% (inactive),1% (inactive),35% (inactive),75.2% (active),0% (inactive),2% (inactive),4.45% (inactive),2% (inactive),6% (inactive),1.5% (inactive),18% (inactive),35% (inactive),63.3% (inactive)
CC(=O)C(=C(I)I)c1ccccc1,-20% (inactive),71% (active),51.6% (inactive),-21% (inactive),89% (active),55% (inactive),-27% (inactive),93% (active),73.7% (active),8% (inactive),34% (inactive),30.8% (inactive),-34% (inactive),83% (active),33.4% (inactive),-28% (inactive),80% (active),24.2% (inactive)
CC1C(O)Oc2cc3c(cc2C1c1ccccc1O)OCO3 (stereo not given),-10% (inactive),77% (active),61.8% (inactive),-41% (inactive),84% (active),32.1% (inactive),-33% (inactive),40% (inactive),56.5% (inactive),20% (inactive),87% (active),69.7% (inactive),25% (inactive),84% (active),38.6% (inactive),-13% (inactive),90% (active),54.5% (inactive)
CCCSc1ncnc2nc(C)[nH]c12,-1% (inactive),-1% (inactive),6.9% (inactive),3% (inactive),-7% (inactive),-14.5% (inactive),-2% (inactive),-3% (inactive),2.25% (inactive),0% (inactive),-1% (inactive),39.6% (inactive),-1% (inactive),-6% (inactive),1.85% (inactive),0% (inactive),0% (inactive),-8.25% (inactive)
Cc1ccc(C2=C(C#N)C(c3ccccc3)C(C#N)=C(N)O2)cc1 (stereo not given),57% (inactive),95% (active),97.5% (active),53% (inactive),99% (active),98.5% (active),71% (active),98% (active),97.8% (active),35% (inactive),99% (active),98.9% (active),48% (inactive),98% (active),97.9% (active),59% (inactive),98% (active),98.5% (active)
[Fe+2].c1cc[cH-]c1.c1ccc(-c2ccc[cH-]2)cc1,-4% (inactive),29% (inactive),7.6% (inactive),-2% (inactive),32% (inactive),23.3% (inactive),-6% (inactive),47% (inactive),-9.4% (inactive),1% (inactive),16% (inactive),16.9% (inactive),0% (inactive),41% (inactive),74.7% (active),1% (inactive),24% (inactive),19% (inactive)
NC(=Nc1cc2ccccc2c2ccccc12)Nc1cc2ccccc2c2ccccc12,87% (active),97% (active),85.8% (active),91% (active),99% (active),77.2% (active),89% (active),99% (active),95.3% (active),45% (inactive),96% (active),95% (active),35% (inactive),97% (active),97.7% (active),97% (active),97% (active),97.5% (active)
O=C(Cc1nc2ccc(Cl)cc2nc1CC(=O)c1ccccc1)c1ccccc1,10% (inactive),96% (active),95.2% (active),2% (inactive),93% (active),85.5% (active),-2% (inactive),94% (active),61.7% (inactive),-5% (inactive),92% (active),67.3% (inactive),-1% (inactive),97% (active),77.5% (active),7% (inactive),96% (active),96.3% (active)
Cc1cc(-c2ccccc2)c(C)c(-c2ccccc2)c1-c1ccccc1,5% (inactive),4% (inactive),74.6% (active),0% (inactive),-1% (inactive),37.9% (inactive),3% (inactive),7% (inactive),40% (inactive),-5% (inactive),64% (inactive),80.7% (active),-13% (inactive),13% (inactive),57.4% (inactive),1% (inactive),16% (inactive),60.8% (inactive)
CC(=O)Oc1cccc2c(OC(C)=O)cccc12,-8% (inactive),87% (active),69.2% (inactive),-19% (inactive),91% (active),39.8% (inactive),-9% (inactive),53% (inactive),70.8% (active),-8% (inactive),34% (inactive),26.9% (inactive),-32% (inactive),92% (active),58.2% (inactive),-6% (inactive),89% (active),65.6% (inactive)
O=C([O][Sb]([O]C(=O)C(Cl)(Cl)Cl)([c]1ccccc1)([c]1ccccc1)[c]1ccccc1)C(Cl)(Cl)Cl,12% (inactive),76% (active),41% (inactive),7% (inactive),56% (inactive),29.2% (inactive),10% (inactive),77% (active),67.1% (inactive),-5% (inactive),55% (inactive),11.9% (inactive),6% (inactive),76% (active),-69.9% (inactive),3% (inactive),79% (active),66.7% (inactive)
O=C1CCC/C1=C\c1ccccc1,7% (inactive),15% (inactive),3.05% (inactive),7% (inactive),5% (inactive),7.6% (inactive),3% (inactive),6% (inactive),1.4% (inactive),-2% (inactive),-13% (inactive),49.3% (inactive),-2% (inactive),5% (inactive),6.1% (inactive),1% (inactive),4% (inactive),2.2% (inactive)
OC1c2cc(Cl)cc(Cl)c2OC2(N3CCCC3)CCCCC12 (stereo not given),62% (inactive),94% (active),81.5% (active),37% (inactive),87% (active),46.1% (inactive),44% (inactive),87% (active),82% (active),34% (inactive),47% (inactive),19.1% (inactive),51% (inactive),96% (active),73.3% (active),61% (inactive),96% (active),73.6% (active)
COC1(OC)C(C#N)(C#N)C2(C(=O)Nc3ccccc32)C1(OC)OC (stereo not given),11% (inactive),-4% (inactive),15.4% (inactive),-12% (inactive),-16% (inactive),12.2% (inactive),-2% (inactive),-25% (inactive),97% (active),-4% (inactive),-7% (inactive),28% (inactive),-14% (inactive),38% (inactive),-7.6% (inactive),10% (inactive),-22% (inactive),90% (active)
CC(C)C1=CC(=O)C2=C(CCC3C(C)(C(=O)O)CCC[C@]23C)C1=O (stereo not given in full),7% (inactive),99% (active),92.2% (active),28% (inactive),99% (active),93% (active),20% (inactive),99% (active),93.2% (active),15% (inactive),99% (active),90.7% (active),54% (inactive),98% (active),92.3% (active),21% (inactive),99% (active),91.7% (active)
ON=C(CC(O)(C(F)(F)Cl)C(F)(F)Cl)CC(O)(C(F)(F)Cl)C(F)(F)Cl,50% (inactive),99% (active),99.7% (active),69% (inactive),100% (active),99.6% (active),37% (inactive),99% (active),99.5% (active),68% (inactive),99% (active),99.5% (active),23% (inactive),100% (active),99.8% (active),62% (inactive),99% (active),99.5% (active)
CC(CN1CCOCC1)(CN1CCOCC1)[N+](=O)[O-],10% (inactive),99% (active),99.6% (active),8% (inactive),100% (active),99.8% (active),4% (inactive),100% (active),99.7% (active),3% (inactive),99% (active),99.3% (active),14% (inactive),99% (active),99.8% (active),13% (inactive),99% (active),99.5% (active)
CS/C(=N\N=C(/C)c1ccccn1)N1CCN(c2ccccn2)CC1,1% (inactive),22% (inactive),98.1% (active),-1% (inactive),14% (inactive),82.2% (active),-1% (inactive),96% (active),98.6% (active),-5% (inactive),84% (active),64.2% (inactive),-7% (inactive),94% (active),91.2% (active),-8% (inactive),98% (active),87.5% (active)
CCOC(=O)C(=Cc1ccc(OC)cc1)C(=O)OCC,0% (inactive),62% (inactive),39.6% (inactive),-1% (inactive),70% (active),52.4% (inactive),-3% (inactive),65% (inactive),55.6% (inactive),1% (inactive),57% (inactive),5.95% (inactive),18% (inactive),86% (active),68.8% (inactive),-1% (inactive),77% (active),66.5% (inactive)
Cc1cc(C(O)(C(F)(F)F)C(F)(F)F)c(I)c(C(O)(C(F)(F)F)C(F)(F)F)c1,100% (active),100% (active),97.3% (active),99% (active),100% (active),99.2% (active),99% (active),100% (active),99.2% (active),98% (active),99% (active),89.8% (active),99% (active),99% (active),98.7% (active),99% (active),99% (active),98.5% (active)
